Results reported in PubChem BioAssay (Tox21).
Several values for one entry are separate records, joined by “and”; a condition that tells them apart may be missing. Equal entries are not always repeated. A structure can be active in one record and inactive in another. Activity calls are given as the source filed them. Where a call stands in place of a potency, no number is given. The call rests on the fitted dose curve; in most records, active means well fitted activation curve with a large enough effect in the repeat runs; inconclusive means weak or mixed curves; inactive means flat fitted curve, though single readings scatter.

Assay: A CellTox Green Cytotoxicity Assay to monitor cytotoxicity in HEK293 cells - 0 hour (AID 1224869); further: nearly all actives have a fitted effect of over 50% in size
Conditions: CellTox Green fluorescence; series mostly up to 76.8 µM
Description: National Center for Advancing Translational Sciences [NCATS]
NIH Chemical Genomics Center [NCGC]
U.S. Environmental Protection Agency [EPA]
National Institutes of Environmental Health Sciences [NIEHS]
National Toxicology Program [NTP]
Cell-based models are critical for drug discovery. Determining the natural cytotoxic effects resulting from test compounds is an essential research activity. A CellTox Green Cytotoxicity Assay to monitor cytotoxicity in real time of continues cell culture during 40 hours of the compound treatment was used to screen Tox21 10K library compounds in Hek293 cells. CellTox Green Cytotoxicity Assay is a nonlytic, homogeneous, biofluorescent method to measure cytotoxicity in cell culture after experimental manipulation. The assay system uses a proprietary asymmetric cyanine dye that is excluded from viable cells but preferentially stains the dead cell's DNA. […] Viable cells produce no appreciable increases in fluorescence. Therefore, the fluorescence signal produced by the binding interaction with dead cell DNA is proportional to cytotoxicity.
The mixture of Hek293 cell suspension and reagents were dispensed at 600cells/6 ul/well in 1536-well tissue culture treated black solid bottom plates using a Multidrop dispenser. After the assay plates were incubated at a 37 C/5% CO2 incubator for 5 hours, 23 nL of compounds dissolved in DMSO, positive and negative controls was transferred to the assay plate by a pintool work station. The plates were incubated at 37 C for 40 hours. The fluorescence intensity were measured at 0h, 8h, 16h, 24h, 32h and 40h time points using ViewLux plate reader during compound treatment.
Potency means the concentration at half of the fitted maximal effect.

Compound	Potency
CCCCCCCCC(=O)NCc1ccc(O)c(OC)c1	inactive
CCN(CC)C(=O)SCc1ccc(Cl)cc1	inactive
C=C(C)C(=O)OCC1CO1 (stereo not given)	inactive
CCOP(=S)(OCC)O/N=C(\C#N)c1ccccc1	inactive
C1=Cc2cccc3cccc1c23	inactive
CCCCCCOC(=O)c1ccccc1C(=O)OCCCCCC	inactive
CCC(=O)O[C@H]1CC[C@H]2[C@@H]3CCC4=CC(=O)CC[C@]4(C)[C@H]3CC[C@]12C	inactive
Cc1cccc(N)c1N	inactive
NC(=S)Nc1ccccc1	49.8 µM (active) and inactive
CC(O)CCO (stereo not given)	inactive
CCN(CC)N=O	inactive
C=CCc1ccc2c(c1)OCO2	inactive
CNC(=O)N(C)c1nnc(C(C)(C)C)s1	inactive
O=C(NC(=O)c1c(F)cccc1F)Nc1ccc(Cl)cc1	inactive
Cc1cc(C)cc(C)c1	inactive
CC(C)(c1cc(Cl)c(O)c(Cl)c1)c1cc(Cl)c(O)c(Cl)c1	inactive
S=C1NCCN1	inactive
NNC(N)=S	inactive
O=P(O)(O)CCCl	inactive
CCC(CC)Nc1c([N+](=O)[O-])cc(C)c(C)c1[N+](=O)[O-]	inactive

Compound	Potency
CCC(C)c1cc([N+](=O)[O-])cc([N+](=O)[O-])c1O (stereo not given)	inactive
Nc1c(Cl)cc([N+](=O)[O-])cc1Cl	inactive
COP(=S)(OC)Oc1cc(Cl)c(Cl)cc1Cl	inactive
O=C(CCl)c1ccccc1	inactive
C=CC(=O)OCCO	inactive
ClC1C(Cl)C(Cl)C(Cl)C(Cl)C1Cl (stereo not given)	inactive
N[C@@H](Cc1ccc(N(CCCl)CCCl)cc1)C(=O)O	inactive
O=[N+]([O-])c1cccc2ccccc12	inactive
O=C(Nc1ccc(Br)cc1)c1cc(Br)cc(Br)c1O	inactive and 38.9 µM (active)
O=P(Oc1ccccc1)(Oc1ccccc1)Oc1ccccc1	inactive
O=c1oc2ccccc2c(O)c1C(CC(O)c1ccc(-c2ccc(Br)cc2)cc1)c1ccccc1 (stereo not given)	inactive
CCCCN(CCCC)N=O	inactive
Nc1ccc(-c2ccccc2)cc1	inactive
Nn1cnnc1	inactive
Brc1ccc(Oc2cc(Br)c(Br)cc2Br)c(Br)c1	inactive
O=C1C=CC(=O)C=C1	inactive
Oc1cc(Cl)ccc1Oc1ccc(Cl)cc1Cl	inactive
c1cc(OCC2CO2)ccc1Cc1ccc(OCC2CO2)cc1 (stereo not given)	inactive
CN(C)C(=O)Nc1ccc(Cl)cc1	inactive
CCCCC(CC)COC(=O)Cl (stereo not given)	inactive
